Rows were chosen to be rich in hits. Some 7.7% of all compounds tested hit in one or more screens of this group.
Giardia FBPA inh = inhibitors of Giardia lamblia fructose-1,6-bisphosphate aldolase; A8B2U2; purified Giardia FBPA; Potency, µM (top dose mostly 59.6 µM), without a hit: at the top dose activity, negative = inhibition, usual class: inhibitors; 0.71% of 290,000 active; note: potency is the fitted concentration of half-maximal effect; nearly all actives have a fitted effect of over 55% in size
Target sequence (A8B2U2 whole entry, looked up): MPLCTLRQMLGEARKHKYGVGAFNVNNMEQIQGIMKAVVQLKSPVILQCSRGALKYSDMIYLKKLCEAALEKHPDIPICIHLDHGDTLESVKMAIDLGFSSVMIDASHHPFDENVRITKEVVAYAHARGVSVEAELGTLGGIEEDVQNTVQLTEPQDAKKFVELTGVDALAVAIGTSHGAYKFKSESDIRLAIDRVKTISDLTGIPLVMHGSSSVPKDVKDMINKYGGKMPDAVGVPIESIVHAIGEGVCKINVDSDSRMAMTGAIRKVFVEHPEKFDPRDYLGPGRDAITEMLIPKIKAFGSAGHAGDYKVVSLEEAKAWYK
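Giardia FBPA (40 nM reagent) was preincubated 10 min at RT with compound (up to 57.5 uM final), then substrate plus GAPDH/TPI/NAD/arsenate coupling system with diaphorase/resazurin was added; resorufin fluorescence (525/598 nm) was read after 20 min.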
FMDV antiviral = blocks foot and mouth disease virus | FMDV antiviral cell-based qHTS | Potency, µM (top dose mostly 57.9 µM), inactives show top-dose activity change, negative = inhibition, most hits filed as inhibitors | 1.2% of 410,000 active; calls by dose curve; tested in HEK293T cells; note: read-out not given here; potency is the fitted concentration of half-maximal effect; nearly all actives have a fitted effect of over 45% in size
Tb PYK inh = inhibitors of Trypanosoma brucei pyruvate kinase; Q57TT1; TbPYK enzyme, Kinase-Glo Plus ATP luminescence, 45 min; Potency, µM (series often up to 76.8 µM), for the others: at the top dose activity, negative = inhibition, hits mostly inhibitors; 0.12% of 410,000 active; AID 624173; note: potency is the fitted concentration of half-maximal effect; nearly all actives have a fitted effect of over 50% in size
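Quantitative HTS: titrated library compounds versus trypanosomal pyruvate kinase in TEA buffer (pH 7.2) containing KCl, MgCl2, BSA and Tween-20. Reactions were initiated with ADP, 130 uM final. Kinase-Glo Plus luminescence was read after 45 min at RT.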
Sm TGR block = inhibitors of Schistosoma mansoni thioredoxin glutathione reductase; 3% of 360,000 active; purified TGR, DTNB reduction, TNB absorbance 405 nm; Q962Y6; AID 485364; Potency, µM (doses to about 114 µM), without a hit: at the top dose activity change, negative = inhibition, hits mostly inhibitors; note: potency is the fitted concentration of half-maximal effect; nearly all actives have a fitted effect of over 60% in size
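First, TGR (20 nM dispensed) and NADPH were mixed with compound. Second, a 15 min room-temperature incubation followed. Third, further NADPH and then DTNB were added to start the reaction. Finally, TNB absorbance was monitored kinetically.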
RE007 growth inh = less growth of the S. pombe RE007 Vpr strain; Potency, µM (doses to about 92.2 µM), for the others: at the highest dose activity change, negative = less growth, most hits filed as inhibitors; AID 651644; 0.21% of 360,000 active; S. pombe RE007 Vpr strain, BacTiter-Glo ATP luminescence, 24 h; active = well fitted falling curve with a large enough effect; inconclusive = small, poorly fitted or top-dose-only effect; inactive = no such curve, though single readings can be large or run the other way; note: potency is the fitted concentration of half-maximal effect; nearly all actives have a fitted effect of over 50% in size
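Fission yeast RE007 carrying one integrated HIV-1 vpr copy, seeded at OD 0.01 in PMG+AL medium with 23 nL pinned compound. Grown 24 h at 30 degrees; viability read by BacTiter-Glo luminescence after 5 min.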
HCMV antiviral = human cytomegalovirus inhibition | activity change, negative = inhibition, % at 57.5 µM | 4.5% of 410,000 active | HFF cells, HCMV-luciferase reporter, 72 h; active compounds read low | AID 1259415; in the data active = activity change below about -60%; inconclusive = no clear call, values can overlap the other calls; inactive = above about -39%
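Inhibition of viral replication was scored as loss of reporter luminescence in HFFs infected with HCMV-luciferase (MOI 1 PFU/cell) for 72 h; compounds tested at 2 doses, normalized to buffer and Salinomycin controls.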
* marks the source's active call; other numbers are inactive results; ? = inconclusive; · = not tested or not shown; + = active, no number; ! = not active in a repeat; [ ] = another dose, or the depositor's remark. Unless noted, calls come from the whole dose curve; as a rule, active = well fitted curve in the direction sought with a large enough effect; inconclusive = small, poorly fitted or top-dose-only effect, or another doubt; inactive = no such curve, though single readings can be large; an effect the other way counts as inactive or inconclusive. % is set by controls: 0 for no effect and ±100 for the full control effect.

SMILES	Giardia FBPA inh	FMDV antiviral	Tb PYK inh	Sm TGR block	RE007 growth inh	HCMV antiviral
Fc1ccc(N/N=C2/CCSc3sccc32)c(F)c1	2.4%	21.6%	-8.2%	25.1µM*	1.2%	64.1
Cc1cccc(-c2nc3c4ccccc4n(CC(=O)Nc4cccc(F)c4)c(=O)n3n2)c1	·	-7.8%	1.1%	9.3%	·	71.5
Cc1cc2nc(-c3cccnc3SCC(=O)NCc3ccco3)[nH]c2cc1C	?	35.2%	-1.8%	17.8µM*	-24.8%	162.8
Cc1nn2c(=O)cc(COC(=O)c3ccc(NC(=O)CCc4ccccc4)cc3)nc2s1	·	11.2µM*	-5.7%	-2.2%	·	56.1
CC(C)c1ccc(-c2nc3ccccc3s2)cc1	-9.0%	-0.3%	-29.4%	13.1%	-26.7%	-95.2*
O=C1CCN(Cc2ccccc2)S(=O)(=O)c2ccccc21	-12.9%	-24.8%	-8.8%	20µM*	-3.6%	-37.3
O=C(NC1CCCc2ccccc21)c1cccc(Br)c1 (stereo unspecified)	-0.1%	40.3%	1.1%	-7.6%	10.9%	-78.2*
Cc1ccc(Cn2cccc2C2=NC(C)(C)CO2)cc1	·	-11.5%	0.3%	8.4%	·	3.9
COc1cccc(CCNC(=O)CC2C(=O)NCCN2Cc2ccc(C)o2)c1 (stereo unspecified)	·	9.4%	7.2%	50.1µM*	5.7%	0.0
CCCn1c2ccccc2c2cnn(CC(=O)N(CCCOC)Cc3ccco3)c(=O)c21	·	-23.9%	-2.7%	-20.6%	·	-7.2
COc1cc2cc(C)c(SCC(=O)N3CCN(C(=O)c4ccco4)CC3)nc2cc1OC	-3.5%	?	-3.4%	17.8µM*	2.7%	-9.1
O=C1/C(=C/c2ccc(Cl)cc2)SC(=S)N1CCC(=O)N1CCCCC1CCO (stereo unspecified)	·	-19.4%	-6.8%	-5.1%	-13.5%	-86.0*
O=C(CCCSc1nc(-c2ccco2)cc(C(F)(F)F)n1)NCC1CCCO1 (stereo unspecified)	0.9%	23.6%	-3.1%	50.1µM*	-12.1%	-7.0
CC(C)c1ccc(/C=N/N2CCN(c3ccccn3)CC2)cc1	0.3%	-3.8%	-0.5%	15.8%	-7.4%	-63.1*
COc1ccc(-c2cc(C(F)(F)F)n3nc(-c4ccc(Cl)cc4)cc3n2)cc1OC	·	-9.8%	-2.1%	1.7%	·	1.3
Cn1c(-c2ccccc2)cnc1SCC(=O)N1CCCCC1	1.9%	15.8µM*	-3.4%	-4.7%	-4.6%	-1.0
CC1CCc2c(sc(NC(=O)c3cccs3)c2C(=O)O)C1 (stereo unspecified)	5.6%	23.5%	-4.5%	-11.8%	?	-78.7*
N[C@@H](CSSC[C@H](N)C(=O)O)C(=O)O	-1.5%	·	·	·	·	·
CCOc1ccccc1-n1c(N)c(C(N)=O)sc1=S	1.5%	2.2%	-17.4%	-1.7%	12.6%	-62.8*
CCOc1ccc(NC(=O)C2CCN(S(=O)(=O)c3c(C)noc3/C=C/c3cccs3)CC2)cc1	·	-22.9%	8.2%	-9.2%	·	3.3
COc1ccc(-c2csc(NC(CO)c3nc4ccccc4n3Cc3ccc(C)cc3)n2)cc1 (stereo unspecified)	·	17.8%	-1.0%	·	0.2%	4.5
O=C(Nc1ccccc1)N1CCN(c2nc3ccccc3s2)CC1	-3.3%	?	2.6%	-7.1%	1.1%	?
CCOc1cc(/C=C2/SC(=Nc3ccccc3)N(Cc3cccnc3)C2=O)ccc1OCC#N	-4.0%	?	-5.1%	4.8%	2.0%	-60.2*
CCOC(=O)c1cc(S(=O)(=O)N2CCN(c3ccc(C)cc3C)CC2)[nH]n1	·	0.2%	-2.1%	1.1%	·	4.0
COc1ccc(CN(C)CC2CCCN(CCc3ccccc3C)C2)cc1O (stereo unspecified)	9.0%	-11.0%	2.3%	-23.0%	14.0%	-31.3
SMILES	Giardia FBPA inh	FMDV antiviral	Tb PYK inh	Sm TGR block	RE007 growth inh	HCMV antiviral
O=C1N=C(c2ccccc2)S/C1=C\c1cccs1	-17.9%	44.9%	7.94µM*	3.98µM*	-24.9%	17.5
COc1cccc(N2CCN(Cc3nc4ccccc4c(=O)[nH]3)CC2)c1	-27.0%	0.0%	-12.7%	0.0%	-1.0%	53.2
CC1CCCN(CCCNC(=O)c2ccc3c(c2)N(Cc2ccccc2F)C(=O)c2ccccc2S3(=O)=O)C1 (stereo unspecified)	·	2.9%	-8.2%	5.9%	-5.8%	-70.2*!
CCOC(=O)N=Nc1c(O)n(CC(=O)OC)c2ccccc12	-1.0%	-4.9%	-1.5%	9.2%	-2.2%	14.3
CCOC(=O)C(=CNNc1c(C)csc1C(=O)OC)C(=O)OCC	-2.3%	-26.6%	-7.8%	56.2µM*	11.7%	-10.4
Oc1ccc(/C=N/Nc2cc(N3CCOCC3)nc(N3CCOCC3)n2)cc1O	?	?	-18.1%	50.1µM*	-17.8%	-26.4
COC(=O)CN1C(=O)C(O)(c2c(C)[nH]c3ccccc23)c2ccccc21 (stereo unspecified)	·	-2.2%	1.5%	-2.8%	·	14.4
N#Cc1ccc(CN2C(=O)c3ccccc3Sc3ccc(C(=O)OCc4ccco4)cc32)cc1	·	-18.2%	-9.6%	-30.6%	·	20.4
CCOC(=O)c1ccc(NC(=O)OC[C@@H]2CSCCS(=O)(=O)N2)cc1	·	·	·	·	·	-13.7
Cc1ccc(CN(C(=O)COc2ccc(Cl)c(C)c2)c2ccccn2)o1	·	41.9%	-3.8%	-15.2%	·	-6.1
COc1ccccc1NC(=O)c1oc2ccccc2c1NC(=O)c1c(F)cccc1F	·	11.9%	3.1%	1.1%	·	3.5
CC(C)(C)NC(=O)C(c1ccncc1)N(Cc1ccco1)C(=O)c1ccc(-c2ccccc2)[nH]1 (stereo unspecified)	-16.1%	41.6%	-8.3%	10µM*	-9.3%	74.9
CN(CC(=O)Nc1ccccc1Cl)C1CCS(=O)(=O)C1 (stereo unspecified)	·	-11.5%	-3.1%	4.0%	6.8%	11.3
CCCCc1c(-c2ccccc2OC)ncn1Cc1cccc(-c2ccccc2)c1	·	?	8.1%	·	-23.8%	?
COc1cccc(CNC(=O)CSc2nnc(C)c3c(C)n(-c4ccccc4)nc23)c1OC	·	?	1.1%	-4.3%	·	-19.1
O=C1CC(/C=C/c2ccncc2)=Nc2ccccc2N1	4.7%	1.3%	-13.4%	?	-8.4%	-98.6*
Cc1cc(C)nc(NC(=O)c2ccc(C)o2)n1	·	-28.8%	0.9%	-19.9%	-6.3%	-98.2*
CCOc1ccc(C(=O)C2CCN(CC(=O)Nc3nccs3)CC2)cc1	?	?	-0.7%	-1.9%	3.2%	16.7
Cc1c(C(=O)Nc2ccc(Br)cc2F)sc2ncnc(N(C)C3CCCCC3)c12	·	2.0%	5.5%	0.0%	·	-11.3
COc1ccccc1COn1c(=O)c(-c2ccco2)[n+]([O-])c2ccccc21	-13.2%	-20.4%	6.2%	14.1µM*	-0.2%	?
COc1cc2[nH]c(C(=O)Nc3ccc4c(c3)OCCO4)cc2c(OC)c1OC	·	?	-7.5%	5.1%	-21.1%	-35.9
CC(=O)Nc1ccc(NC(=O)c2c([N+](=O)[O-])cnn2C)cc1	-5.1%	8.1%	4.1%	-4.3%	8.7%	22.0
COC(=O)c1cccc(C(=O)NCc2nc(-c3cccc(NC(=O)c4ccoc4C)c3)oc2C)c1	·	22.4µM*	·	·	·	·
O=[N+]([O-])c1ccc(Cl)c2c1C1C=CCC1C(c1ccccn1)N2 (stereo unspecified)	?	?	-26.7%	20µM*	-17.4%	-8.8
